System: Vero E6 infected with SARS-CoV-2
Experiment: inhibition of SARS-CoV-2 cytopathic effect; higher = more antiviral protection, active = above 15
Settings: 48 h

Measured: inhibition of SARS-CoV-2 cytopathic effect

c1ccc2c(c1)OC[C@H](CNCCCOc1ccc3c(c1)OCO3)O2 [osemozotan]
inactive: 1 nM 2.23% | 8.33 nM 1.12% | 100 nM 3.35% | 833.33 nM 1.42% | 10000 nM 0.79%

COc1ccc(Nc2nccc(NCCO)n2)cc1 [cardiogenol-C]
inactive: 1 nM 0.83% | 8.33 nM -0.02% | 100 nM -0.4% | 833.33 nM 0.3% | 10000 nM 1.2%

O=S(=O)(/N=C/c1c(O)ccc2ccccc12)c1cccs1
inactive: 1 nM 1.63% | 8.33 nM 2.5% | 100 nM 1.59% | 833.33 nM 1.88% | 10000 nM 0.08%

C[N+](C)(C)CCOC(=O)CCC(=O)OCC[N+](C)(C)C [succinylcholine-chloride]
inactive: 1 nM 2.27% | 8.33 nM -1.42% | 100 nM -2.35% | 833.33 nM 0.85% | 10000 nM 0.28%

CCCCCCCCCCCCCCCCCC(=O)OC[C@@H](O)[C@H]1OC[C@H](O)[C@H]1O [sorbitan-monostearate]
inactive: 1 nM 0.02% | 8.33 nM -1.4% | 100 nM 1.63% | 833.33 nM 2.62% | 10000 nM -0.38%

CCCOc1ccc(Br)cc1-c1cc(-c2ccc(Cl)cc2)[nH]c1-c1ccncc1
inactive: 1 nM -1.64% | 8.33 nM 0.84% | 100 nM 0.25% | 833.33 nM -0.83% | 10000 nM -5.61%

Cc1c(CC(C)(C)C(=O)O)n(Cc2ccc(Cl)cc2)c2ccc(F)cc12
inactive: 1 nM 3.46% | 8.33 nM 2.25% | 100 nM 4.56% | 833.33 nM 3.57% | 10000 nM 1.6%

O=C(Oc1cc(S(=O)(=O)c2ccccc2)ccc1[N+](=O)[O-])c1ccc(Cl)cc1
inactive: 1 nM 0.83% | 8.33 nM 0.6% | 100 nM -2.99% | 833.33 nM -0.23% | 10000 nM -0.09%

Fc1cc(F)c2c(c1)[C@H]1C=CC[C@H]1C(c1cccnc1)N2 (stereo not given in full) [Golgicide A]
inactive: 1 nM -0.89% | 8.33 nM 0.7% | 100 nM -0.27% | 833.33 nM -0.71% | 10000 nM -3.16%

O=C(OCCN1CCOCC1)C1(c2ccccc2)CCCCC1
inactive: 1 nM 3.24% | 8.33 nM 2.9% | 100 nM 1.04% | 833.33 nM 4.21% | 10000 nM 1.59%

CN(C)Cc1ccc(S(=O)(=O)n2ccc(/C=C/C(=O)NO)c2)cc1 [resminostat]
inactive: 1 nM 0.52% | 8.33 nM -2.34% | 100 nM -0.22% | 833.33 nM -9.24% | 10000 nM -24.5%

Cc1cc(O)c2c(=O)c3c(O)cc(O)c4c5c(O)cc(O)c6c(=O)c7c(O)cc(C)c8c1c2c(c34)c(c78)c65 [hypericin]
inactive: 1 nM 3.48% | 8.33 nM -1.72% | 100 nM -6.89% | 833.33 nM -0.08% | 10000 nM -4.81%

C[C@@H]([C@@H](O)c1ccc(O)cc1)N1CCC(O)(c2ccccc2)CC1 [traxoprodil]
inactive: 1 nM 4.34% | 8.33 nM -0.79% | 100 nM -2.83% | 833.33 nM 1.39% | 10000 nM -1.06%

Cc1ccc(-c2cn3c4c(sc3n2)CCCC4)cc1 [pifithrin-cyclic]
inactive: 1 nM -1.71% | 8.33 nM -2.91% | 100 nM 1.98% | 833.33 nM 0.25% | 10000 nM 0.74%

O=C(c1ccc(Cl)o1)N1CC2CNCC2C1 (stereo not given)
inactive: 1 nM -0.08% | 8.33 nM 1.51% | 100 nM 2.2% | 833.33 nM 1.83% | 10000 nM 0.93%

CNC(=O)c1cccc2cc(Oc3ccnc4cc(OCC5(N)CC5)c(OC)cc34)ccc12 [lucitanib]
inactive: 1 nM 0.14% | 8.33 nM 2.44% | 100 nM 1.47% | 833.33 nM 2.09% | 10000 nM 2.58%

CN1CCC(=C2c3ccccc3CCn3c(C=O)cnc32)CC1 [alcaftadine]
inactive: 1 nM -1.5% | 8.33 nM 0.26% | 100 nM -2.72% | 833.33 nM 0.36% | 10000 nM -2.28%

COc1cc(C[C@H]2C(=O)OC[C@@H]2Cc2ccc(OC)c(OC)c2)ccc1O [arctigenin]
inactive: 1 nM -2.79% | 8.33 nM 0.36% | 100 nM -2.78% | 833.33 nM 0.01% | 10000 nM 2.1%

NCCCC[C@H](NC(=O)[C@@H]1CCCN1C(=O)[C@@H]1CSSC[C@H](N)C(=O)N[C@@H](Cc2ccc(O)cc2)C(=O)N[C@@H](Cc2ccccc2)C(=O)N[C@@H](CCC(N)=O)C(=O)N[C@@H](CC(N)=O)C(=O)N1)C(=O)NCC(N)=O [lypressin]
inactive: 1 nM 0.07% | 8.33 nM 1.59% | 100 nM 3.33% | 833.33 nM 1.65% | 10000 nM 0.67%

CSc1cc2c(cc1C(F)(F)F)N(C(=O)Nc1cccnc1)CC2
inactive: 1 nM -0.31% | 8.33 nM -3.61% | 100 nM 1.56% | 833.33 nM 1.75% | 10000 nM 0.95%

O=C1[C@H](Cc2ccc(O)cc2)N2C(=O)CCN(C(=O)NCc3ccccc3)[C@H]2CN1Cc1cccc2ccccc12
inactive: 1 nM -0.18% | 8.33 nM 0.82% | 100 nM 2.23% | 833.33 nM 1.89% | 10000 nM -3.36%

Fc1ccc(C(OCCN2CCN(C/C=C/c3ccccc3)CC2)c2ccc(F)cc2)cc1
inactive: 1 nM 1.02% | 8.33 nM 1.01% | 100 nM 3.35% | 833.33 nM 1.4% | 10000 nM 0.32%

Cc1csc(S(=O)(=O)N(CC(C)C)c2cc3c(cc2OCc2ccc(C(=O)O)cc2)CCC3)n1
inactive: 1 nM -2.46% | 8.33 nM -1.9% | 100 nM 3.16% | 833.33 nM 2.51% | 10000 nM 2.78%

CCc1cc(-c2[nH]nc(C)c2-c2ccc3c(c2)OCCO3)c(O)cc1O
inactive: 1 nM -2.8% | 8.33 nM -1.99% | 100 nM -0.23% | 833.33 nM -1.82% | 10000 nM -2.59%

COc1cccc2c1C(=O)c1c(O)c3c(c(O)c1C2=O)C[C@@](O)(C(C)=O)C[C@@H]3O[C@H]1C[C@H](N)[C@H](O)[C@H](C)O1 [daunorubicin]
inactive: 1 nM 0.05% | 8.33 nM 0.64% | 100 nM 1.14% | 833.33 nM 4.26% | 10000 nM -16.6%

CC1CNc2c(cccc2S(=O)(=O)N[C@@H](CCCNC(=N)N)C(=O)N2CC[C@@H](C)C[C@@H]2C(=O)O)C1 (mixture of isomers) [argatroban]
inactive: 1 nM -2.89% | 8.33 nM 2.45% | 100 nM 0.37% | 833.33 nM 0.05% | 10000 nM -0.11%

NCC(=O)Nc1ccc(-n2nc(C(F)(F)F)cc2-c2ccc3c(ccc4ccccc43)c2)cc1
inactive: 1 nM -0.05% | 8.33 nM 2.22% | 100 nM 2.09% | 833.33 nM -1.2% | 10000 nM -3.56%

C[C@]12CC[C@@H]3c4ccc(O)cc4CC[C@H]3[C@@H]1C[C@@H](O)[C@@H]2O [estriol]
inactive: 1 nM 2.04% | 8.33 nM 1.38% | 100 nM -1.95% | 833.33 nM -1.63% | 10000 nM -0.19%

CN1CCC[C@@H]1CCO[C@](C)(c1ccccc1)c1ccc(Cl)cc1 [clemastine]
inactive: 1 nM 3.3% | 8.33 nM 4.37% | 100 nM 2.07% | 833.33 nM 0.78% | 10000 nM 0.68%

C[C@]12C=CC(=O)C=C1CC[C@@H]1[C@@H]2CC[C@]2(C)OC(=O)CC[C@@H]12 [Testolactone]
inactive: 1 nM -1.05% | 8.33 nM -0.81% | 100 nM -0.43% | 833.33 nM -1.59% | 10000 nM 11.2%

O=C(O)CN1C(=O)c2cccc3cccc(c23)C1=O [alrestatin]
inactive: 1 nM 5.18% | 8.33 nM 3.1% | 100 nM 3.59% | 833.33 nM 4.81% | 10000 nM 1.83%

Cc1cc(O)c2c(c1)C(=O)c1cccc(O)c1C2=O [chrysophanic-acid]
inactive: 1 nM -0.27% | 8.33 nM 0.87% | 100 nM 0.28% | 833.33 nM -0.5% | 10000 nM 5.09%

O=[N+]([O-])O[C@@H]1CO[C@H]2[C@@H]1OC[C@@H]2O [isosorbide-mononitrate]
inactive: 1 nM -2.43% | 8.33 nM -1.06% | 100 nM -1.7% | 833.33 nM 2.64% | 10000 nM 1.45%

Cc1onc(-c2ccccc2Cl)c1C(=O)N[C@@H]1C(=O)N2[C@@H]1SC(C)(C)[C@@H]2C(=O)O [cloxacillin]
inactive: 1 nM 2.33% | 8.33 nM -1.52% | 100 nM 0.8% | 833.33 nM 3.43% | 10000 nM 1.27%

C[C@H](NC(=O)c1sccc1OCc1ccc(Cl)cc1)c1ccccc1
inactive: 1 nM -2.57% | 8.33 nM -2.87% | 100 nM -1.08% | 833.33 nM -1.14% | 10000 nM -0.53%

CCCC[C@@H](NC(=O)[C@@H](Cc1cn(C(=O)OC)c2ccccc12)NC(=O)[C@H](CC(C)(C)C)NC(=O)N1[C@H](C)CCC[C@@H]1C)C(=O)O
inactive: 1 nM 1.03% | 8.33 nM 2.89% | 100 nM 1.32% | 833.33 nM -1.6% | 10000 nM 1.29%

Cc1ccc(Sc2cncc3sc(C(N)=O)cc23)cc1
inactive: 1 nM -1.26% | 8.33 nM -2.96% | 100 nM -2.49% | 833.33 nM -2.02% | 10000 nM 4.33%

Cc1cc(O)c2c(c1)C(=O)c1cc(O)cc(O)c1C2=O [emodin]
inactive: 1 nM -1.74% | 8.33 nM 0.93% | 100 nM -1.79% | 833.33 nM 1.29% | 10000 nM 2.24%

Reference: the supplement of paper PMC13380429
